What was measured:
Experiment in all cases: log2 ratio of Biotin-Ahx-Ub-VS probe labelling (fragment/DMSO); higher = less target engagement (more negative = stronger competition), active = hit call of the paper (q ≤ 0.05, log2 ratio ≤ -1)
Details in all cases: compound concentration: 200 uM; treatment time: 3 h
[1] = molecular target: USP34 (UniProt Q70CQ2)
Method in brief: (§1)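 Triplicate samples of HEK293T lysate, 495 µg each, received fragment at 200 µM or vehicle for 3 h, followed by Biotin-Ahx-Ub-VS (0.5 µM final) for 1 h. After NeutrAvidin enrichment of labelled DUBs and LysC/trypsin digestion, peptides were run by diaPASEF LC-MS/MS. The values are average log2 fragment/vehicle ratios from global-median-normalised Spectronaut label-free quantities, tested by unpaired t-test on proteins having ≥2 unique peptides.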

[2] = molecular target: T1, USP36 (UniProt Q9P275)
T1 sequence (whole entry): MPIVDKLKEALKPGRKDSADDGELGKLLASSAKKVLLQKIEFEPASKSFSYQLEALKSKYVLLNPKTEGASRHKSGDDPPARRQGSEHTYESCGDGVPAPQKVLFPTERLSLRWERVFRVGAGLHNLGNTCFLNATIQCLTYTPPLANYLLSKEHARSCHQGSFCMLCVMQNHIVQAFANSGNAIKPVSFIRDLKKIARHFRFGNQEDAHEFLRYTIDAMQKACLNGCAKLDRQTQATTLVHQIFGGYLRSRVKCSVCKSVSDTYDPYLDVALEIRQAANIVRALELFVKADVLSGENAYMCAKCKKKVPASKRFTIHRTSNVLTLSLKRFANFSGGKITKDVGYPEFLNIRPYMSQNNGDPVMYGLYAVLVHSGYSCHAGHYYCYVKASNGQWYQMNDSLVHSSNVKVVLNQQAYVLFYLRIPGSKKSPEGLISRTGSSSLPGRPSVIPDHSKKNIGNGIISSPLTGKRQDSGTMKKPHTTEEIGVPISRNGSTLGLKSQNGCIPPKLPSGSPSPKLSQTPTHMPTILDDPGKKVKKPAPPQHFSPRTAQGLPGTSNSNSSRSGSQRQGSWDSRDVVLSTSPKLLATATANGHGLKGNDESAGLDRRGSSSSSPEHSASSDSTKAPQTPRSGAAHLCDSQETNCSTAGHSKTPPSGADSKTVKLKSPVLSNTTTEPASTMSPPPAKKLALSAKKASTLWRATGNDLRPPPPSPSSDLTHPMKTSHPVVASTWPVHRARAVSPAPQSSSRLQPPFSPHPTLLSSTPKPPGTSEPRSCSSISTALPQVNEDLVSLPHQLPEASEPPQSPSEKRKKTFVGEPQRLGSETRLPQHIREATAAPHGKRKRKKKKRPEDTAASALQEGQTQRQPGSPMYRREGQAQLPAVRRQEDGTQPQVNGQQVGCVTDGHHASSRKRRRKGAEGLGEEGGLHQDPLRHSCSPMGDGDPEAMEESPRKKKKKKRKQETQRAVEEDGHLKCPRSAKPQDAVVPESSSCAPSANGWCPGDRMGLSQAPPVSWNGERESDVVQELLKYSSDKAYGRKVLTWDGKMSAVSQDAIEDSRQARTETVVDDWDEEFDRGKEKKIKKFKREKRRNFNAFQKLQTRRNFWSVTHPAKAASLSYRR
Method in brief: as §1

[3] = molecular target: T2, USP38 (UniProt Q8NB14)
T2 sequence (whole entry): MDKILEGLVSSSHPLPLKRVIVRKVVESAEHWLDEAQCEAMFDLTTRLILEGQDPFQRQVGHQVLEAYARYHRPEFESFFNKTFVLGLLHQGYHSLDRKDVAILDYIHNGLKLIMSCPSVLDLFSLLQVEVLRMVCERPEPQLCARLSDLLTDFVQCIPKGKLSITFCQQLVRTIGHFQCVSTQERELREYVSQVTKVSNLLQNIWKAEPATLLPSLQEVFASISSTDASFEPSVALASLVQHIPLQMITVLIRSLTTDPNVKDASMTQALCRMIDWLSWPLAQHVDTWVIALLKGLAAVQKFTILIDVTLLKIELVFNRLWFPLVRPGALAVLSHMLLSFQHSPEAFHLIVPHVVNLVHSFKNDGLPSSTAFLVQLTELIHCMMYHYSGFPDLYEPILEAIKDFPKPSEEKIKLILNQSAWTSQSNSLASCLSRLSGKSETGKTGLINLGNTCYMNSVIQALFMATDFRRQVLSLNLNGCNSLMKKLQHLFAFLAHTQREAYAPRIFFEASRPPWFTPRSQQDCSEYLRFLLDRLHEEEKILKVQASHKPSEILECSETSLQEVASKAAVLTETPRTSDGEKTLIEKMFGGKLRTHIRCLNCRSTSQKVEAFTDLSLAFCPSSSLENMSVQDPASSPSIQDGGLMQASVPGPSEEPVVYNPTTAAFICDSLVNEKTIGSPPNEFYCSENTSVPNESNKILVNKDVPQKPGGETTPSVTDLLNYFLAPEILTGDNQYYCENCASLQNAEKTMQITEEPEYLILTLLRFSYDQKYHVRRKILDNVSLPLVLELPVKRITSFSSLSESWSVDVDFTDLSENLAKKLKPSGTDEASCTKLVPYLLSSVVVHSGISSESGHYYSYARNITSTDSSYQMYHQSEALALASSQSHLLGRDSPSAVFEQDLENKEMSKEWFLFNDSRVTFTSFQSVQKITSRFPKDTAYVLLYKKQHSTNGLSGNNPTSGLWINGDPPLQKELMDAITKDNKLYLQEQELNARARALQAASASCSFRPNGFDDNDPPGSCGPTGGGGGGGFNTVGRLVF
Method in brief: as §1

[4] = molecular target: T3, USP39 (UniProt Q53GS9)
T3 sequence (whole entry): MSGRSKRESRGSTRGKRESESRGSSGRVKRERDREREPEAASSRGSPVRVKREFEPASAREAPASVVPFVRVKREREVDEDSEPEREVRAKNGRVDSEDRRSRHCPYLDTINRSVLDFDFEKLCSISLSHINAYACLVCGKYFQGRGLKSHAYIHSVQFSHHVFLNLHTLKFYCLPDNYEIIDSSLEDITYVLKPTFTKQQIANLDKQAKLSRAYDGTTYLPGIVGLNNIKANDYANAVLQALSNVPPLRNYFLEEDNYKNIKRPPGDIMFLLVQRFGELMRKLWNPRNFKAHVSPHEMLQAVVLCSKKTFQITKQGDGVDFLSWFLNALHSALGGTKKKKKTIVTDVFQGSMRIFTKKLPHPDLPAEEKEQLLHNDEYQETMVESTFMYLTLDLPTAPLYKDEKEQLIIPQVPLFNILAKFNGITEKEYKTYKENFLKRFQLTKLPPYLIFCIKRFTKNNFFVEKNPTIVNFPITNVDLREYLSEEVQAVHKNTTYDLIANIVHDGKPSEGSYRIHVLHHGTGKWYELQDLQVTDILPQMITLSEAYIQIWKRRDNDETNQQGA
Method in brief: as §1

[5] = molecular target: T4, USP4 (UniProt Q13107)
T4 sequence (whole entry): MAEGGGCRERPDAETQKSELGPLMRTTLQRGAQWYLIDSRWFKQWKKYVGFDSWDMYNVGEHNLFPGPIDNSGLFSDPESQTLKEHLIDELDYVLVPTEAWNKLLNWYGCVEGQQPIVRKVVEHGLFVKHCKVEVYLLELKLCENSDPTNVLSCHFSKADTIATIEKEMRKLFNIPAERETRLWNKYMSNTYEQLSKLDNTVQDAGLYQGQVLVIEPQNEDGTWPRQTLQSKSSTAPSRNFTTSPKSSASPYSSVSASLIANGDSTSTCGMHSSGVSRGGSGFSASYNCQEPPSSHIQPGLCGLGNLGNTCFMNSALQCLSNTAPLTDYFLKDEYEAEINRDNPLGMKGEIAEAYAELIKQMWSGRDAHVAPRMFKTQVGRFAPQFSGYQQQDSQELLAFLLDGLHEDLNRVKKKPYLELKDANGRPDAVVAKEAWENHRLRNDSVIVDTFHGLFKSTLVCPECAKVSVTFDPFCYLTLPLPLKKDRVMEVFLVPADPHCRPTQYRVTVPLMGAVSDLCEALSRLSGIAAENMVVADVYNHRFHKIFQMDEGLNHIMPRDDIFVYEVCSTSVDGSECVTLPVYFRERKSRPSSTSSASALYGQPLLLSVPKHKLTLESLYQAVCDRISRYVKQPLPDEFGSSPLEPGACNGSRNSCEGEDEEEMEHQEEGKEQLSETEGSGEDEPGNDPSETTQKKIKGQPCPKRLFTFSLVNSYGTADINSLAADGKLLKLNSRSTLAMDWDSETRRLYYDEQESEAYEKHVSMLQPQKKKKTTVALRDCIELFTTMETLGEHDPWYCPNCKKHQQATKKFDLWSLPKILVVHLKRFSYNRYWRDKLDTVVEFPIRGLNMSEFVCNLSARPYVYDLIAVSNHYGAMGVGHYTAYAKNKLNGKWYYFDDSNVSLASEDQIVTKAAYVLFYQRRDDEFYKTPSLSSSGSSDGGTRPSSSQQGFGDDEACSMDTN
Method in brief: as §1

Measured: log2 ratio of Biotin-Ahx-Ub-VS probe labelling

USP34, sequence (Q70CQ2 whole entry, the tested form may be a part): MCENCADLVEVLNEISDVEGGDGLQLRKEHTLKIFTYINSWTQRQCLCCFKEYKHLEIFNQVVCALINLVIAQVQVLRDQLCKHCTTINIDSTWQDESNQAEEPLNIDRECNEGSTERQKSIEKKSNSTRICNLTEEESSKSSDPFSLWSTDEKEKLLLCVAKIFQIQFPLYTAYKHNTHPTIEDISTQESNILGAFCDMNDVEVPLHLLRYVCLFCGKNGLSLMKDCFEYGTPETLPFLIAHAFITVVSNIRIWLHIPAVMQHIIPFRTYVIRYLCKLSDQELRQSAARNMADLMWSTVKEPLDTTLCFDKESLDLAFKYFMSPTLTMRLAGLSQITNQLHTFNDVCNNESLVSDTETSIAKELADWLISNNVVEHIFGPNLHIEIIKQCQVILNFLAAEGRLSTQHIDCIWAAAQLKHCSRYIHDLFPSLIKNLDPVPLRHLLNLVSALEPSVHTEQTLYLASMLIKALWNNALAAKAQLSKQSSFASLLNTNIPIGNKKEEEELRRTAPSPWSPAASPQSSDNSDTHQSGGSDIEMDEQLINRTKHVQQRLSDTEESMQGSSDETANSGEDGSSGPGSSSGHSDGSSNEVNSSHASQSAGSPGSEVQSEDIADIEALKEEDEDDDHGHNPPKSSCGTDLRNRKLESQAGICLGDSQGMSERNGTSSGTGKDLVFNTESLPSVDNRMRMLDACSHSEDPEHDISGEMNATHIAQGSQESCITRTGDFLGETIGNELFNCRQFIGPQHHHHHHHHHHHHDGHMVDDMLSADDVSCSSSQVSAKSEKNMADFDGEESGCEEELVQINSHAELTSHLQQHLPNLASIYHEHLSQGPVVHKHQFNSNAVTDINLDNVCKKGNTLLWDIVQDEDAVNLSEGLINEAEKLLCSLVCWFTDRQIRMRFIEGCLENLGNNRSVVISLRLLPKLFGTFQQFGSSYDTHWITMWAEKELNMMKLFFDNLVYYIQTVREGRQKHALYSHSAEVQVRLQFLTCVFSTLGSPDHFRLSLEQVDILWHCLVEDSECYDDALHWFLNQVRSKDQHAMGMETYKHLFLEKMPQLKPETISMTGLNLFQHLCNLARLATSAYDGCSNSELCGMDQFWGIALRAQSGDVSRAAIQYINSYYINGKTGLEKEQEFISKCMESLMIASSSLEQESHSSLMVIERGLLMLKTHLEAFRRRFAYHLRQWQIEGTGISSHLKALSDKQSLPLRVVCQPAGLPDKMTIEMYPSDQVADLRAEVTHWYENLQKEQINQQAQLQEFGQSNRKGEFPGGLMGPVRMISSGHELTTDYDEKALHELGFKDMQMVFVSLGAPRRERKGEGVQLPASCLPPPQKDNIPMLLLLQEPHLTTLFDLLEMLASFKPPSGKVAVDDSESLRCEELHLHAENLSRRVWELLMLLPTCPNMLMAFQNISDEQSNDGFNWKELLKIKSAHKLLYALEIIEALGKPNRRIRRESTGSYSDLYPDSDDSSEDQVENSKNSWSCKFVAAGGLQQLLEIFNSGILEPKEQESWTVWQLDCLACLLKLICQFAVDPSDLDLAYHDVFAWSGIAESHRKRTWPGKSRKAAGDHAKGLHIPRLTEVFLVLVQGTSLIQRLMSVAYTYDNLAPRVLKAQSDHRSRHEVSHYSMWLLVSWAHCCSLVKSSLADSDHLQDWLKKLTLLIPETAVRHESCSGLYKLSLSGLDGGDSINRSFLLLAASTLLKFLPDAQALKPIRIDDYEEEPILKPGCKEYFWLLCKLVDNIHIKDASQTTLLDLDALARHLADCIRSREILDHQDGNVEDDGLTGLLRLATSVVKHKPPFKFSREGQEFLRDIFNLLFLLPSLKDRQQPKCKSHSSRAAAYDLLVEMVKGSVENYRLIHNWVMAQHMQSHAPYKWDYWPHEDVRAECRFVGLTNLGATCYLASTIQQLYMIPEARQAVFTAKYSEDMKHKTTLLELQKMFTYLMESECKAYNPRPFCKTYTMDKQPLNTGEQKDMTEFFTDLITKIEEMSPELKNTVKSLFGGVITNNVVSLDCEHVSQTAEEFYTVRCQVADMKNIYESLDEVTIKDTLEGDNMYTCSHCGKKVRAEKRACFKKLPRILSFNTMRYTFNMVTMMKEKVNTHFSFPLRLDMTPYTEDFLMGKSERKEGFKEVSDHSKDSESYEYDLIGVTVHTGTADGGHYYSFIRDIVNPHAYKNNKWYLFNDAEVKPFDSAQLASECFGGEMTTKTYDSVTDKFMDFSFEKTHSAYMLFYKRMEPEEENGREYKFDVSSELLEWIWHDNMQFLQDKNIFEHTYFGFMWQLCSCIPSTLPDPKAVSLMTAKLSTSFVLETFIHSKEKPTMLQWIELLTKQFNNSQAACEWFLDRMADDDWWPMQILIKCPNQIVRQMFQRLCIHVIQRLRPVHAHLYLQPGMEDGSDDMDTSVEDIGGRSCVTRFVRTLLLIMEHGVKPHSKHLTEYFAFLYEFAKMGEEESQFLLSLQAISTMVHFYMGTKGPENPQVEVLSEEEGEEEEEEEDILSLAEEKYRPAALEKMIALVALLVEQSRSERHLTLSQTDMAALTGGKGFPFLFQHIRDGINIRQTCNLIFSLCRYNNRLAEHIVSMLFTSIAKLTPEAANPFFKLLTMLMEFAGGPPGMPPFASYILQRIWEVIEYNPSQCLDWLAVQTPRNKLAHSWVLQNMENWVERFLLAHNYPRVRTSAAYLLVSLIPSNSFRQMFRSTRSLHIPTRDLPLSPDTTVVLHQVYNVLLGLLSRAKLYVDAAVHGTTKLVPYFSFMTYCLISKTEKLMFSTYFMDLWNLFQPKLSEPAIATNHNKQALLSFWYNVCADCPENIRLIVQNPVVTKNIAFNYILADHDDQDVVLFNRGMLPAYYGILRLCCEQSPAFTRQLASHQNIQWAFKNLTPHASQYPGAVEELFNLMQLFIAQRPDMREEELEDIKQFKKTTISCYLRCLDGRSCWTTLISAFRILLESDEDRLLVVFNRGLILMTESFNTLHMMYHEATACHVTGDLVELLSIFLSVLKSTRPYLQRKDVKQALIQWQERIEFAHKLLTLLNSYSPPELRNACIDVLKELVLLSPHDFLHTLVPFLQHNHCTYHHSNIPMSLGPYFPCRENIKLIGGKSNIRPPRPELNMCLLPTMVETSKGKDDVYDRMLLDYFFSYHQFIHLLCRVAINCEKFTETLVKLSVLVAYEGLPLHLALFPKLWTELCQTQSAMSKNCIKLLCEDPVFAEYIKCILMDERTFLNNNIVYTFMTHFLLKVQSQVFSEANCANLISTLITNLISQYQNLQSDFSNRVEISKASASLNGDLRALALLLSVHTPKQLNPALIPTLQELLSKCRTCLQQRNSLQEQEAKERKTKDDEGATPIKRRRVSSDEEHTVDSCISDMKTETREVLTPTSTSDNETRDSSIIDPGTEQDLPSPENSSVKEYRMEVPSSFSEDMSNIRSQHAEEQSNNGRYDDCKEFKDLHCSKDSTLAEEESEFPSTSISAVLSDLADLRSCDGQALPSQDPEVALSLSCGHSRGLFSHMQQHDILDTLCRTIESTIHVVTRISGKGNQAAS

O=C(CCl)N1CCc2nc[nH]c2C1c1ccc(Cl)cc1 (stereo not given)
inactive: [1] -0.355 | [2] -0.00322 | [3] -0.0469 | [4] 0.0317 | [5] -0.375

— the supplement of paper PMC11732987, “Enantioselective OTUD7B fragment discovery through chemoproteomics screening and high-throughput optimisation” (Communications Chemistry, 2025)
